PubChem BioAssay (NCATS)
Results filed as inconclusive are left out. Active and inactive are the calls of the source. Calls follow the shape of the dose curve; as a rule, active = well fitted cell-killing curve with a large enough effect; inconclusive = small, poorly fitted or top-dose-only effect, or effect the other way; inactive = no such curve, though single readings can be large or run the other way.

Tests used:
[1] = Quantitative High-Throughput drug screen in 47 multiple myeloma cell lines against the NCATS MIPE library collection: LP1_DSMZ cell viability assay (AID 1918982); also: nearly all actives have a fitted effect of over 35% in size
Method in brief: (§1)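 500 cells/well; MIPE 4.0 drugs pin-transferred; 48 h, 37C, 5% CO2. CellTiter-Glo, 5 min RT, luminescence. Controls: DMSO 100%, media 0%.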

[2] = Quantitative High-Throughput drug screen in 47 multiple myeloma cell lines against the NCATS MIPE library collection: L363_DSMZ cell viability assay (AID 1918984); also: nearly all actives have a fitted effect of over 40% in size
Method in brief: as §1

[3] = Quantitative High-Throughput drug screen in 47 multiple myeloma cell lines against the NCATS MIPE library collection: OCIMY5_PLB cell viability assay (AID 1918988); also: nearly all actives have a fitted effect of over 65% in size
Method in brief: as §1

[4] = Quantitative High-Throughput drug screen in 47 multiple myeloma cell lines against the NCATS MIPE library collection: U266_ATCC cell viability assay (AID 1919864); also: nearly all actives have a fitted effect of over 35% in size;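 as to viability (% of DMSO control): 0% = media-only wells without cells and 100% = DMSO-only wells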
Method in brief: as §1

[5] = Quantitative High-Throughput drug screen in 47 multiple myeloma cell lines against the NCATS MIPE library collection: XG6_PLB cell viability assay (AID 1919865); also: nearly all actives have a fitted effect of over 40% in size
Method in brief: as §1

[6] = Quantitative High-Throughput drug screen in 47 multiple myeloma cell lines against the NCATS MIPE library collection: XG1_PLB cell viability assay (AID 1919866); also: nearly all actives have a fitted effect of over 35% in size
Method in brief: as §1

[7] = Quantitative High-Throughput drug screen in 47 multiple myeloma cell lines against the NCATS MIPE library collection: VP6_DJ cell viability assay (AID 1919867); also: nearly all actives have a fitted effect of over 40% in size;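 as to viability (% of DMSO): 100% = DMSO-only wells and 0% = wells with media alone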
Method in brief: as §1

[8] = Quantitative High-Throughput drug screen in 47 multiple myeloma cell lines against the NCATS MIPE library collection: UTMC2_PLB cell viability assay (AID 1919868); conditions: CellTiter-Glo ATP luminescence, 48 h; viability (% of DMSO control): at 45.8 µM (top of the series); also: nearly all actives have a fitted effect of over 55% in size;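 as to viability (% of DMSO control): 100% = DMSO-only wells and 0% = media-only wells without cells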
Method in brief: as §1

[9] = Quantitative High-Throughput drug screen in 47 multiple myeloma cell lines against the NCATS MIPE library collection: PE2_PLB cell viability assay (AID 1919869); also: nearly all actives have a fitted effect of over 35% in size
Method in brief: as §1

[10] = Quantitative High-Throughput drug screen in 47 multiple myeloma cell lines against the NCATS MIPE library collection: RPMI8226_ATCC cell viability assay (AID 1919871); also: nearly all actives have a fitted effect of over 30% in size
Method in brief: as §1

[11] = Quantitative High-Throughput drug screen in 47 multiple myeloma cell lines against the NCATS MIPE library collection: OPM2_DSMZ cell viability assay (AID 1919872); also: nearly all actives have a fitted effect of over 30% in size
Method in brief: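 Steps: seed 500 cells per well; pin-transfer MIPE 4.0 library; incubate 48 h at 37C, 5% CO2, humidified; add CellTiter-Glo, 5 min room temperature; read luminescence.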

[12] = Quantitative High-Throughput drug screen in 47 multiple myeloma cell lines against the NCATS MIPE library collection: KMS28BM_JCRB cell viability assay (AID 1919874); also: nearly all actives have a fitted effect of over 35% in size
Method in brief: as §1

[13] = Quantitative High-Throughput drug screen in 47 multiple myeloma cell lines against the NCATS MIPE library collection: KMS28PE_JCRB cell viability assay (AID 1918983); also: nearly all actives have a fitted effect of over 35% in size
Method in brief: as §1

[14] = Quantitative High-Throughput drug screen in 47 multiple myeloma cell lines against the NCATS MIPE library collection: OPM1_PLB cell viability assay (AID 1918989); also: nearly all actives have a fitted effect of over 40% in size
Method in brief: as §1

[15] = Quantitative High-Throughput drug screen in 47 multiple myeloma cell lines against the NCATS MIPE library collection: SKMM1_PLB cell viability assay (AID 1919863); conditions: SKMM1 myeloma viability, CellTiter-Glo ATP, 48 h; viability: stronger effect = lower value; also: nearly all actives have a fitted effect of over 35% in size
Method in brief: as §1

[16] = Quantitative High-Throughput drug screen in 47 multiple myeloma cell lines against the NCATS MIPE library collection: KMS34_JCRB cell viability assay (AID 1918985); also: nearly all actives have a fitted effect of over 40% in size
Method in brief: as §1

[17] = Quantitative High-Throughput drug screen in 47 multiple myeloma cell lines against the NCATS MIPE library collection: KMS11_JCRBsus cell viability assay (AID 1919873); also: nearly all actives have a fitted effect of over 50% in size
Method in brief: as §1

[18] = Quantitative High-Throughput drug screen in 47 multiple myeloma cell lines against the NCATS MIPE library collection: OCIMY7_PLB cell viability assay (AID 1918987); conditions: OCI-MY7 myeloma viability, CellTiter-Glo ATP, 48 h; viability (% of DMSO): at 45.8 µM (top of the series); also: nearly all actives have a fitted effect of over 65% in size
Method in brief: as §1

[19] = Quantitative High-Throughput drug screen in 47 multiple myeloma cell lines against the NCATS MIPE library collection: PCM6_Riken cell viability assay (AID 1919870); also: nearly all actives have a fitted effect of over 30% in size
Method in brief: as §1
Potency is read from the fitted curve at half-maximal effect.

COC1CCC(N(C(=O)C2CCC(C)CC2)c2cc(C3=CCCCC3)sc2C(=O)O)CC1 (configuration not stated)
inactive: Potency [1] | Potency [2] | Potency [4] | Potency [10] | Potency [11] | Potency [12]
active: Potency [3] 11.8 µM | Potency [5] 23.5 µM | Potency [6] 20.9 µM | Potency [7] 14.8 µM | viability (% of DMSO control) [8] 89.9% | Potency [9] 23.5 µM

Cn1cc(C=C2C(=O)Nc3cccnc32)c2ccccc21
active: Potency [14] 18.7 µM
inactive: Potency [1] | Potency [13] | viability [15] 130% | Potency [6] | Potency [10] | Potency [11] | Potency [12]

CC1(C)O[C@H]2C[C@@H]3[C@H]4CCC5=CC(=O)C=C[C@]5(C)[C@@]4(F)[C@@H](O)C[C@]3(C)[C@]2(C(=O)CO)O1
inactive: Potency [13] | Potency [14] | viability [15] 108% | Potency [4] | Potency [5] | Potency [6] | Potency [8] | Potency [9] | Potency [11] | Potency [12]
active: Potency [1] 0.0132 µM | Potency [16] 0.0118 µM | Potency [10] 0.003 µM | Potency [17] 0.0083 µM

CC1(C)S[C@H]2[C@H](NC(=O)[C@@H](N)c3ccc(O)cc3)C(=O)N2[C@@H]1C(=O)O
inactive: Potency [9] | Potency [11]
active: Potency [13] 18.7 µM | Potency [2] 2.64 µM | Potency [18] 3.72 µM | Potency [4] 11.8 µM | Potency [5] 2.64 µM | Potency [6] 1.32 µM | Potency [7] 0.0743 µM | Potency [19] 1.87 µM | Potency [17] 18.7 µM | Potency [12] 5.9 µM

CCCCCN(C)CCC(O)(P(=O)(O)O)P(=O)(O)O
inactive: Potency [1] | Potency [2] | Potency [16] | Potency [14] | Potency [4] | Potency [5] | Potency [6] | Potency [9] | Potency [10] | Potency [11] | Potency [17] | Potency [12]

CCOC(CN1C(=O)[C@](CC(=O)Nc2ccc(C)cc2)(NC(=O)Nc2ccc(C)cc2)c2ccccc21)OCC
inactive: Potency [1] | viability [15] 93.3% | Potency [11]
active: Potency [3] 26.4 µM | Potency [9] 23.5 µM | Potency [17] 26.4 µM

O=c1c(-c2ccc(O)cc2)coc2cc(O[C@@H]3O[C@H](CO)[C@H](O)[C@H](O)[C@H]3O)ccc12
inactive: Potency [13] | Potency [2] | Potency [16] | Potency [14] | viability [15] 171% | Potency [5] | Potency [6] | Potency [9] | Potency [19] | Potency [10] | Potency [11] | Potency [17] | Potency [12]

Cc1ccn(-c2ccc(-c3ncco3)cc2)c(=O)c1-c1ccc2nc(N)ncc2c1
active: Potency [18] 0.935 µM | Potency [14] 3.72 µM | Potency [6] 3.72 µM | Potency [7] 1.66 µM | Potency [9] 4.69 µM
inactive: Potency [1] | Potency [13] | viability [15] 99.5% | Potency [10] | Potency [12]

C[C@H](NC(=O)c1sccc1OCc1ccc(Cl)cc1)c1ccccc1
active: Potency [1] 16.6 µM | Potency [13] 16.6 µM | Potency [3] 16.6 µM | Potency [15] 18.7 µM | Potency [9] 18.7 µM | Potency [11] 18.7 µM | Potency [17] 7.43 µM

CC(=O)OC1C(C)OC(Oc2c(-c3ccc(O)cc3)oc3cc(O)cc(O)c3c2=O)C(O)C1OC(C)=O (configuration not stated)
active: Potency [14] 10.5 µM | Potency [4] 18.7 µM | Potency [10] 10.5 µM
inactive: Potency [1] | Potency [13] | Potency [16] | Potency [6] | Potency [7] | Potency [11] | Potency [12]

COCCOC(=O)C1=C(C)NC2=C(C(=O)CC(c3ccccc3OC)C2)C1c1cccc(O)c1 (configuration not stated)
active: Potency [13] 5.9 µM | Potency [2] 0.001 µM | Potency [18] 2.64 µM | Potency [3] 8.33 µM | Potency [14] 6.62 µM | Potency [15] 10.5 µM | Potency [4] 13.2 µM | Potency [5] 2.64 µM | Potency [6] 4.18 µM | Potency [7] 2.96 µM | Potency [9] 16.6 µM | Potency [11] 16.6 µM | Potency [17] 5.26 µM

O=C1NC(=O)C(=Cc2ccc3c(c2)OC(F)(F)O3)S1
active: Potency [1] 18.7 µM | Potency [14] 7.43 µM | Potency [5] 1.66 µM | Potency [7] 14.8 µM | Potency [8] 23.5 µM | Potency [9] 20.9 µM | Potency [19] 4.18 µM
inactive: Potency [13] | Potency [4] | Potency [11] | Potency [17] | Potency [12]

CCc1ccc(C=C2SC(=S)NC2=O)cc1
inactive: Potency [1] | Potency [13] | Potency [3] | Potency [14] | Potency [10] | Potency [11] | Potency [12]

CC(C)C[C@H](CC(=O)O)C(=O)N[C@@H](Cc1c[nH]c2ccccc12)C(=O)N[C@@H](C)c1ccccc1
inactive: Potency [1] | Potency [2] | Potency [16] | Potency [14] | Potency [5] | Potency [6] | Potency [8] | Potency [9] | Potency [19] | Potency [11] | Potency [17]

CCC(=O)O[C@]1(C(=O)CO)CC[C@H]2[C@@H]3CCC4=CC(=O)CC[C@]4(C)[C@@H]3CC[C@@]21C
active: Potency [1] 5.26 µM | Potency [16] 0.0017 µM | Potency [17] 0.209 µM
inactive: Potency [13] | Potency [14] | viability [15] 108% | Potency [4] | Potency [8] | Potency [9] | Potency [10] | Potency [12]

Nc1ncnc2c1ncn2[C@@H]1O[C@@H](CO)[C@H](O)[C@H]1O
inactive: Potency [1] | Potency [13] | Potency [14] | Potency [5] | Potency [6] | Potency [9] | Potency [10] | Potency [11] | Potency [17]

COc1cccc2c1CCCC2CCCN1CCN(C2CCCCC2)CC1 (configuration not stated)
active: Potency [13] 14.8 µM | Potency [2] 16.6 µM | Potency [18] 13.2 µM | Potency [3] 16.6 µM | Potency [14] 20.9 µM | Potency [5] 23.5 µM | Potency [6] 18.7 µM | Potency [8] 16.6 µM | Potency [9] 23.5 µM | Potency [19] 13.2 µM | Potency [10] 14.8 µM | Potency [17] 18.7 µM | Potency [12] 18.7 µM
inactive: Potency [16]

Clc1cc(Cl)cc(CNc2ncncc2-c2ccc3c(c2)OCO3)c1
inactive: Potency [4]
active: Potency [18] 4.69 µM | Potency [3] 20.9 µM | Potency [14] 20.9 µM | Potency [15] 16.6 µM | Potency [9] 20.9 µM | Potency [17] 16.6 µM

COCCCCC(=NOCCN)c1ccc(C(F)(F)F)cc1
active: Potency [16] 3.72 µM | Potency [3] 23.5 µM | Potency [14] 23.5 µM | Potency [4] 16.6 µM | Potency [9] 18.7 µM | Potency [11] 16.6 µM
inactive: Potency [2]

CC(C)(C)NC(=O)Nc1cccc(Nc2ncc(F)c(NC(C)(C)CO)n2)c1
inactive: Potency [13] | Potency [4] | Potency [10] | Potency [12]
active: Potency [3] 3.72 µM | Potency [14] 13.2 µM | Potency [5] 20.9 µM | Potency [6] 3.72 µM | Potency [9] 18.7 µM | Potency [11] 16.6 µM

CC=CCC(C)C(O)C1C(=O)NC(CC)C(=O)N(C)CC(=O)N(C)C(CC(C)C)C(=O)NC(C(C)C)C(=O)N(C)C(CC(C)C)C(=O)NC(C)C(=O)NC(C)C(=O)N(C)C(CC(C)C)C(=O)N(C)C(CC(C)C)C(=O)N(C)C(C(C)C)C(=O)N1C (configuration not stated)
inactive: Potency [4] | Potency [17]

CN1CCN(CCOc2cc(OC3CCOCC3)c3c(Nc4c(Cl)ccc5c4OCO5)ncnc3c2)CC1
inactive: Potency [11]
active: Potency [2] 14.8 µM | Potency [3] 18.7 µM | Potency [14] 20.9 µM | Potency [5] 5.26 µM | Potency [6] 18.7 µM | Potency [9] 23.5 µM | Potency [19] 9.35 µM | Potency [17] 23.5 µM

COc1ncc(-c2ccc3nccc(-c4ccnnc4)c3c2)cc1NS(=O)(=O)c1ccc(F)cc1F
active: Potency [18] 0.166 µM | Potency [3] 1.48 µM | Potency [15] 0.0118 µM | Potency [5] 0.0187 µM | Potency [19] 0.0332 µM | Potency [11] 0.0026 µM
